COUP-TFII inh – blocks human COUP-TFII nuclear receptor. P24468. HEK293T NGFI-A luciferase reporter, luminescence. inhibition, % at 8.6 µM. hit rate 0.7% among 370,000. AID 686940;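 active means inhibition above a per-plate cutoff, mean inhibition of test wells between control levels plus 3 SD, cut at about 38% in these data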;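 further: cells cotransfected with COUP-TFII expression vector driving the NGFI-A reporter; 0% = median of COUP-TF2 test wells and 100% = reporter-only cells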
SRC3 inh – human NCOA3 inhibition; Q9Y6Q9; HEK293 GAL4-SRC3 luciferase reporter, luminescence; inhibition, % at 3.6 µM; hit rate 0.17% among 360,000; AID 588352;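 active means inhibition above a per-campaign cutoff, the mean of all compounds plus 3 SD, cut at about 60% in these data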;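 further: 0% = DMSO-treated cells and 100% = gossypol-treated cells at 36 µM; higher means less SRC3-driven luciferase light from the GAL4 reporter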
Target sequence (Q9Y6Q9 whole entry, looked up, the tested form may be a part): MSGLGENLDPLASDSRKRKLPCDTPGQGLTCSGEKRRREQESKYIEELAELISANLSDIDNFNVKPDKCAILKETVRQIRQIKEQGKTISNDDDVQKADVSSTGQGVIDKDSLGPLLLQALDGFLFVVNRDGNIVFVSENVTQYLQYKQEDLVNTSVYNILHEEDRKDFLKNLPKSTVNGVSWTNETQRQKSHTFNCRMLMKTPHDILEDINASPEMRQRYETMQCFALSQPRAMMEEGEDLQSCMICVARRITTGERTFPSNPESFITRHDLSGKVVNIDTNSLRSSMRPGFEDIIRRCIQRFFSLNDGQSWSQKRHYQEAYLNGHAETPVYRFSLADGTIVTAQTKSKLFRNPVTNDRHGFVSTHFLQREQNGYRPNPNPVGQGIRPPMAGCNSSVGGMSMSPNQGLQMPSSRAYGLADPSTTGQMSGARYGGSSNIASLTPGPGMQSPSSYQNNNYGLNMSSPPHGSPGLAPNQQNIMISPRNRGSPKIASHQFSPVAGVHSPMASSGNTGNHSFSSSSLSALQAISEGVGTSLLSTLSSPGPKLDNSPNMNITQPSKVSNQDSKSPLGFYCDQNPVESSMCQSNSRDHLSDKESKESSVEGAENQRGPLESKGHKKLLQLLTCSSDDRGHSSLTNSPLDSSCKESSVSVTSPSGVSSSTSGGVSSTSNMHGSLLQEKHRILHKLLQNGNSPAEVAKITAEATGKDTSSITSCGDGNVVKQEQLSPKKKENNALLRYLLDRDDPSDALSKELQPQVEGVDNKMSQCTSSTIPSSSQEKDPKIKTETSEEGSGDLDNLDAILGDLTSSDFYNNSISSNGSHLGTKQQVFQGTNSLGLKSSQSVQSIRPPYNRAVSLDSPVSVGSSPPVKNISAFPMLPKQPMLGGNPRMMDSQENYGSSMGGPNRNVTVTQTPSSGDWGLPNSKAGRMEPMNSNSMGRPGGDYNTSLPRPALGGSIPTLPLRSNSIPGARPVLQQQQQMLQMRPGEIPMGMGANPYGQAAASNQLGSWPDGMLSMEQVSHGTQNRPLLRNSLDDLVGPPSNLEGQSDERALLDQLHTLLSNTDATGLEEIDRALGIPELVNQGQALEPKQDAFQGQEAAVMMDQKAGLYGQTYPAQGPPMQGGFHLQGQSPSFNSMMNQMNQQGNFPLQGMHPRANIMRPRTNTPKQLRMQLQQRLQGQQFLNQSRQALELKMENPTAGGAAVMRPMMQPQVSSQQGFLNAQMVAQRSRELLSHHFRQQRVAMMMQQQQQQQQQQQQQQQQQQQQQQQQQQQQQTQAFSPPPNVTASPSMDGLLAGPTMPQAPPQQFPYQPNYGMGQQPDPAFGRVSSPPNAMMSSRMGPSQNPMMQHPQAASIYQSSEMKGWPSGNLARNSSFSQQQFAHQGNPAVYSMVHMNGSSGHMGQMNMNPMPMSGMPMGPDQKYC
Gli-Sufu block – Gli-Sufu pathway antagonism; Sufu-KO-LIGHT fibroblasts, Gli luciferase reporter luminescence; inhibition, % at 5 µM; hit rate 0.74% among 340,000; AID 588413;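 active means inhibition above about 55%, limit read from the data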;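 further: 0% = DMSO-treated cells and 100% = wells with medium but no cells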
NCOA1 inh – inhibitors of human steroid receptor coactivator 1 (SRC1) | Q15788 | HEK293 GAL4-SRC1 luciferase reporter, luminescence | inhibition, % at 3.6 µM | hit rate 0.12% among 360,000 | AID 588354;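 active means inhibition above the campaign mean plus 3 SD, with each screening campaign given its own cutoff, cut at about 60% in these data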;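 further: 0% = DMSO treated cells and 100% = gossypol at 36 µM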
NCOA2 inhibitor – human SRC2 (NCOA2) inhibition | inhibition, % at 9 µM | HEK293 GAL4-SRC2 luciferase reporter, luminescence | AID 651957 | hit rate 0.17% among 370,000 | Q15596;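 active means inhibition above the mean inhibition of all tested compounds plus 3 SD, set per campaign, cut at about 52% in these data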;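 further: 0% = DMSO treated cells and 100% = cells given Gossypol at 36 µM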
NR5A2 inv ag – inverse agonists of human LRH-1 (NR5A2). O00482. HEK293T StAR-luciferase reporter, LRH-1 transfected, 24 h. inhibition, % at 3.6 µM. hit rate 0.13% among 360,000;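 active means inhibition above the mean inhibition of all tested compounds plus 3 SD, cut at about 73% in these data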;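 further: 0% = DMSO wells and 100% = reporter-only cells lacking LRH-1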
An asterisk follows results filed as active; · = not tested or not shown. Compounds with a hit are over-represented: about 1.3% of the library has one in this group of screens.

SMILES	COUP-TFII inh	SRC3 inh	Gli-Sufu block	NCOA1 inh	NCOA2 inhibitor	NR5A2 inv ag
CCOC(=O)CCSc1nc(C(C)(C)C)cc(C(F)(F)F)c1C#N	-17	17	-5	11	70*	1
COc1cccc(/C=N/Nc2nccnc2Cl)c1O	-60	44	68*	8	5	32
C[N+]1(CC2COC3(CCCCC3)O2)CCCC1 (centres undefined)	-13	9	-3	-1	97*	1
COc1ccc(-c2nnc(SCC(=O)Nc3cccc4ccccc34)n2Cc2ccco2)cc1	-14	·	·	·	18	·
CSc1ccc(-c2nc(CSCC(=O)NC3CC3)c(C)o2)cc1	-17	0	70*	2	20	4
Cc1ccc(/C=C2/SC(=S)N(CCCC(=O)Nc3cc([N+](=O)[O-])ccc3O)C2=O)cc1	24	14	23	-28	55*	3
CCOC(=O)[C@@]12CCCC3=C1N(CCC3)C(=O)[C@H]2CC(=O)N1CCCC1	6	·	·	·	5	·
CC(C)CCNC(=O)C(C)N(Cc1ccc(F)cc1)C(=O)c1ccc(CN2CCOCC2)o1 (centres undefined)	-1	3	7	-10	-17	2
COc1ccc(OC)c(NC(=O)CSc2ncnc3c2cnn3-c2ccccc2Cl)c1	·	24	76*	22	·	3
CCC(=O)c1cn(CC(=O)Nc2cccc(C)c2C)c2ccccc12	-5	11	73*	2	10	-2
O=C(O)c1ccc(N/N=C/c2ccc(OC(=O)c3cccc(Cl)c3)cc2)cc1	-18	-39	61*	-71	-10	-88
CC1CCC(C(C)C)C(OC(=O)C[n+]2cc(-c3ccc(Cl)cc3)n3c2CCCCC3)C1 (centres undefined)	7	23	65*	19	6	8
CCN(CC(=O)Nc1ccc(OC)cc1)C(=O)CSCC(=O)Nc1cc(C)on1	-1	79*	7	0	-8	-1
Nc1ccc(-c2cnc(N)c(C(=O)c3cccnc3)n2)cn1	·	70*	-14	69*	·	52
C/C(=N\NC(=O)c1cccc2ccccc12)c1ccccn1	-12	-3	80*	-26	-28	6
Oc1ccc(N=Nc2ccc3c(c2)OCCO3)c2cccnc12	34	59	·	37	52*	4
Brc1ccc(N/N=C(/N=Nc2nn[nH]n2)c2ccccc2)cc1	20	63*	17	16	31	32
C#CC(=O)N(c1cc(OC)ccc1OC)C(C(=O)NC1CCCC1)c1cccs1 (centres undefined)	·	43	86*	-5	·	25
O=C(N/N=C/c1c(O)ccc2ccccc12)c1ccc(Br)o1	-21	39	66*	-3	8	0
CCOC(=O)c1ccc(N=Cc2cnc(N)nc2N)cc1	1	2	-20	-2	-8	88*
Cc1ccc(NC(=O)[C@@H]2CC(=O)O[C@@H]2c2ccccc2)cc1C	-26	·	·	·	-22	·
COC(=O)[C@]1(C#N)CC(=O)N(C)[C@@H]1c1ccccc1	-2	·	·	·	-6	·
O=C(NC1CCCCC1)C(c1cccnc1)N(C(=O)CCl)c1ccc(F)cc1 (centres undefined)	14	69*	7	54	50	38
COc1ccc(-c2nnn(CC(=O)N(Cc3ccccc3Cl)C(C(=O)NCC3CCCO3)c3ccco3)n2)cc1OC (centres undefined)	7	11	23	-11	95*	-14
COc1ccc(S[C@]2(C(=O)N(C)C)CC(=O)N(C(=O)c3ccccc3)[C@@H]2c2ccc(OC)cc2)cc1	16	·	·	·	6	·
SMILES	COUP-TFII inh	SRC3 inh	Gli-Sufu block	NCOA1 inh	NCOA2 inhibitor	NR5A2 inv ag
Cn1c(=O)c2[nH]c(SCC(=O)N3CCN(c4cccc(C(F)(F)F)c4)CC3)nc2n(C)c1=O	7	·	·	·	-10	·
CCc1ccc(S(=O)(=O)/N=C2/C=C(Sc3ncn[nH]3)C(=O)c3ccccc32)cc1	·	88*	1	83*	·	95*
Cc1ccccc1CC(=O)N1CCC(n2nnc3ncccc32)CC1	13	·	·	·	1	·
COc1ccc(C(=O)Nc2ccc(N3CCN(Cc4ccccc4)CC3)cc2)cc1	-22	-12	-5	-20	-4	7
OC(CN1CCN(c2cccc(Cl)c2)CC1)c1ccccc1 (centres undefined)	6	-1	6	26	-1	22
CCc1nnn2c1Cn1c3ccccc3c(=O)n1[C@@H](C)C2	-16	·	·	·	10	·
Cc1ccc(N(Cc2cc(=O)[nH]c3ccccc23)C(=O)CCl)c(C)c1	8	42	4	27	69*	60
O=C(NCc1ccc(C(=O)NCC2CCCO2)cc1)c1cccc(Br)c1 (centres undefined)	-8	·	·	·	-14	·
COc1ccc(N(C(=O)c2snc(C(N)=O)c2N)C(C(=O)NC2CCCC2)c2cccs2)cc1OC (centres undefined)	-12	4	-1	-9	-18	-1
COC(=O)[C@]12C[C@H](CC(=O)NCCc3ccccc3OC)C(=O)N(Cc3ccc(Cl)cc3Cl)C1=C[C@H](COCc1ccccc1)O[C@@H]2C	-1	·	·	·	8	·
Cc1ccccc1NC(=O)/C=C/c1ccc([N+](=O)[O-])s1	·	-2	79*	-109	·	40
Cn1c2c(c(=O)[nH]c1=O)C(c1cccc(O)c1)C1=C(N2)c2ccccc2C1=O (centres undefined)	0	54	56*	32	-25	-10
COc1ccc2cc3cc(C(=O)NCCc4ccc(OC)c(OC)c4)oc3nc2c1	54*	29	3	37	-2	3
CCn1nc([N+](=O)[O-])c(C(C#N)c2nc3cc(C(F)(F)F)ccc3s2)c(Cl)c1=O (centres undefined)	17	62*	-3	-45	-11	14
COc1ccc(CN(C2CCCC2)S(=O)(=O)c2ccc(-n3cnnn3)cc2)cc1OC	7	6	-9	10	-13	3
O=C(/C=C/c1ccco1)Nc1nc(-c2ccc(F)c(F)c2)cs1	·	·	58*	·	·	·
Cc1c(C)c2cccnc2c2ncccc12	·	54	92*	42	·	87*
Cc1cc(Oc2cccnc2)ccc1NC(=O)Cc1cn(C)c2ccccc12	6	·	·	·	16	·
CC(=NNC(=S)N1CCC1)c1ccccn1	6	11	89*	22	-84	4
COc1cc(C=NO)nc(-c2ccccn2)c1	-23	86*	87*	79*	33	84*
CC(C)NS(=O)(=O)c1ccc(OCC(=O)N2CCN(c3ccccc3)CC2)cc1	15	7	1	-6	5	-9
CC1CCN(c2ccc(C(=O)O)cc2NS(=O)(=O)c2ccccc2[N+](=O)[O-])CC1	12	·	·	·	-4	·
COc1ccc(-c2csc3ncnc(NCCO)c23)cc1	28	54	-16	54	59*	12
